# Results filed as inconclusive are left out. Entries that show only a call come without a potency. Active and inactive are the calls of the source. Calls come from the whole dose curve.
# Assay: qHTS assay for small molecules that induce genotoxicity in human embryonic kidney cells expressing luciferase-tagged ATAD5 - cell viability (AID 651634); note: nearly all actives have a fitted effect of over 25% in size
# Details: HEK293T ATAD5-luc cells viability, CellTiter-Fluor, 15.5 h; series mostly up to 83.3 µM
# Text: National Center for Advancing Translational Sciences [NCATS]
# NIH Chemical Genomics Center [NCGC]
# U.S. Environmental Protection Agency [EPA]
# National Institutes of Environmental Health Sciences [NIEHS]
# National Toxicology Program [NTP]
# U.S. Food and Drug Administration [FDA]
# Enhanced Level of Genome Instability Gene 1 (ELG1; human ATAD5) protein levels increase in response to various types of DNA damage. Using a luciferase reporter-gene tagged with ElG1, a cell-based assay [developed by Kyungjae Myung, NHGRI, NIH] was used to measure the induction of ATAD5 in human embryonic kidney cells (HEK293T). So, increase in luciferase activity can be used to identify the compounds that cause genetic stress. In addition to genotoxicity, these cells were also used to test for cytotoxicity by measuring the protease activity within live cells.
# Tox21 Assay Protocol Summary:
# For cytotoxicity screening, 2,000 cells in 5 uL/well were dispensed into white, solid-bottom 1536-well plates using a Multidrop Combi (Thermo Scientific) dispenser. Following transfer of 23 nL compound or DMSO vehicle by a pin tool, the plates were incubated 15.5 hr at 37C and 5% CO2. 1 ul CellTiter-Fluor reagent (Promega, Madison, WI) was then added to each plate and following 30 min incubation at 37C, fluorescence intensity was quantified on a ViewLux CCD-based plate reader.
# Potency is the fitted concentration of half-maximal effect.
row,SMILES,Potency
1,CCCCCC(CO)CCC (stereo not given),inactive
2,CCCOc1ccc2nc(NC(=O)OC)[nH]c2c1,0.15 µM (active)
3,Cc1cccc(Oc2ccccc2)c1,inactive
4,CCCCCCCC/C=C\CCCCCCCC(N)=O,inactive
5,Cc1cc(NC(=O)C(=O)O)cc(C)c1Oc1ccc(O)c2c1CCC2,inactive
6,CC(C)(C)C(=O)OCOP(=O)(COCCn1cnc2c(N)ncnc21)OCOC(=O)C(C)(C)C,inactive
7,c1ccc(OCc2ccc(CCCN3CCOCC3)cc2)cc1,inactive
8,O=C(Cl)c1c(Cl)cccc1Cl,inactive
9,O=S(=O)(O)c1ccc(O)c2ncccc12,inactive
10,O=c1c2ccccc2nnn1CCl,inactive
11,NCc1ccccc1,inactive
12,CC(=O)OCCc1ccccc1,inactive
13,CCN(CCO)CCCC(C)Nc1ccnc2cc(Cl)ccc12 (stereo not given),inactive
14,CCCCCCCCCC(=O)OCC,inactive
15,CN1CCC(OC(c2ccccc2)c2ccccc2)CC1,inactive
16,NCCCN(CCO)CCO,inactive
17,CCCCc1cc2ccccc2c(OCCN(C)C)n1,inactive
18,NC(N)=N/N=C/c1c(Cl)cccc1Cl,inactive
19,Cc1ccc(C)o1,inactive
20,CC1=CCC(C(C)C)C=C1 (stereo not given),inactive

row,SMILES,Potency
1,CC(C)(C)c1cc(CCC(=O)OCC(COC(=O)CCc2cc(C(C)(C)C)c(O)c(C(C)(C)C)c2)(COC(=O)CCc2cc(C(C)(C)C)c(O)c(C(C)(C)C)c2)COC(=O)CCc2cc(C(C)(C)C)c(O)c(C(C)(C)C)c2)cc(C(C)(C)C)c1O,inactive
2,O=S1(=O)N=C(O)c2ccccc21,inactive
3,CC(=O)c1ccc2c(c1)[C@H](NC(=O)c1ccc(F)cc1)[C@@H](O)C(C)(C)O2,inactive
4,CNS(=O)(=O)Cc1ccc2[nH]cc(CCN(C)C)c2c1,inactive
5,Cc1ccc(C(=O)C(C)CN2CCCCC2)cc1 (stereo not given),inactive
6,CC[C@]12CCCN3CCc4c(n(c5ccccc45)C(=O)C1)[C@@H]32,inactive
7,CCCCCCCCCCCCC(=O)O,inactive
8,O=C(O)/C=C/c1cnc[nH]1,inactive
9,CC(CN)CCCN (stereo not given),inactive
10,CCCCOC(O)CC (stereo not given),inactive
11,CCCCCc1ccc(N)cc1,inactive
12,CN1CCC(=C2c3ccccc3CCc3sccc32)CC1,inactive
13,C=C(C)C(=O)OC(C)C,inactive
14,CC(C)(C)c1cc(O)c(C(C)(C)C)cc1O,inactive
15,O=C(NS(=O)(=O)/C=C/c1cccs1)c1ccc(F)cc1Br,inactive
16,CCCCOC(=O)c1ccccc1C(=O)OCC(CC)CCCC (stereo not given),inactive
17,Cc1ccc(C(C)c2ccc(C)c(C)c2)cc1C,inactive
18,CCCCOc1ccc(CC(=O)NO)cc1,9.02 µM (active)
19,CC(C)(C)C1CCCCC1O (stereo not given),inactive
20,Cc1cc(C)c(S(=O)(=O)O)cc1N=Nc1cc(S(=O)(=O)O)c2ccccc2c1O,48.6 µM (active)
